Screening data: PubChem, several laboratories
A selection: hits, their analogues and other compounds. The true share with any hit is near 1.5%.
Rin1-Abl PPI inh = blocks binding of human Rin1 to Abl; TR-FRET Rin1/Abl binding, biochemical; inhibition, % at 7.35 µM; 360,000 tested, 0.4% active; in the data active = inhibition above about 5%, passing the limit was not always enough
sPLA2-III inh = Inhibits HGIII-sPLA2 liposome hydrolysis, primary screen; QFRET BODIPY PC-A2 liposome hydrolysis, fluorescence; 370,000 tested, 0.56% active; AID 743126; inhibition, % at 12.2 µM;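 active = inhibition above mean plus 3 SD of compounds lying within the high and low control bounds, cut at about 19% in these data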;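 note: 0% = median of test compound wells and 100% = no enzyme DMSO wells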
Target sequence (Q9NZ20 whole entry, looked up): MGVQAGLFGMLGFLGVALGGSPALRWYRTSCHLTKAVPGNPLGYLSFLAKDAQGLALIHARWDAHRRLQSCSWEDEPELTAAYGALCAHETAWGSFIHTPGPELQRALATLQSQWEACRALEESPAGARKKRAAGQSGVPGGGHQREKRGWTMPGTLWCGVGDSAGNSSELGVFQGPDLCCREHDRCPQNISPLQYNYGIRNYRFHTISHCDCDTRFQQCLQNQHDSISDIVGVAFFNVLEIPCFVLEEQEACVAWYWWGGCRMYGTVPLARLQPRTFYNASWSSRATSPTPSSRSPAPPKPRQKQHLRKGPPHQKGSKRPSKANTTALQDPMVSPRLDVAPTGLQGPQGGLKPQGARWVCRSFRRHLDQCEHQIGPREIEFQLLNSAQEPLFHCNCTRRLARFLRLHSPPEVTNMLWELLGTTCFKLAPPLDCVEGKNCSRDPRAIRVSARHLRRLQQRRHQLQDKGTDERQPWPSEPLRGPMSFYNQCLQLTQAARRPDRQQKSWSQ
ARNT TACC3 PPI = disrupts binding between human ARNT and TACC3. inhibition, % at 9.99 µM. AlphaScreen His-ARNT PAS-B/GST-TACC3 binding, luminescence; TACC3 fragment carries E629A point mutation. Q9Y6A5. 390,000 tested, 0.66% active;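 active = mean inhibition of replicates at least 50% and at least half of replicates each reaching 50%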;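 note: 0% = complete ARNT plus TACC3 wells and 100% = ARNT alone without TACC3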
AI-2 QS mod = Vibrio harveyi AI-2 quorum sensing modulation; Vibrio harveyi JMH597 AI-2 luminescence/OD600 ratio, 9 h; active compounds read low; strain lacks LuxN and CqsS sensors; 0 = neutral-control median; activity change, % at 7.5 µM; 300,000 tested, 0.4% active; AID 2094; in the data active = activity change below about -75%, passing the limit was not always enough;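 note: luminescence divided by OD600 gain over 9 h not by final OD600 alone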
ARNT Alpha ctr = AlphaScreen artifact in ARNT/TACC3 counter-screen. 1,200 tested, 50% active. AID 651705. His-ARNT PASB-GST AlphaScreen artifact counter-screen, luminescence. shares compounds with ARNT TACC3 PPI. AC50, µM (doses to about 68 µM), for inactives: top-dose activity change, negative = signal decrease;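 active = every separate test run was called active for a drop in luminescence, with AC50 within twice the top valid dose, actives reach about 71 µM in these data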
* hit, by the source's call; x = no result given; + = active, no number; [ ] = dose if it differs, or a comment.

SMILES	Rin1-Abl PPI inh	sPLA2-III inh	ARNT TACC3 PPI	AI-2 QS mod	ARNT Alpha ctr
C[C@H]1CN([C@@H](C)CO)C(=O)c2cc(NC(=O)c3ccncc3)ccc2O[C@@H]1CN(C)CC1CCCCC1	x	x	-8	x	x
O=C(O)CCNc1cc(N2CCN(C(=O)c3ccco3)CC2)c2noc3c2c1C(=O)c1ccccc1-3	-13	4	53*	-22	19µM*
COc1ccc(NC(=O)N[C@H]2CC[C@@H](CCn3cc(-c4ccccn4)nn3)O[C@@H]2CO)cc1	x	x	95*	x	39µM*
CCC(C)c1c(N)n(S(=O)(=O)c2ccc(C)cc2)oc1=O (stereo not drawn)	2	2	61*	x	35µM*
C[C@@H]1CN([C@H](C)CO)C(=O)c2cc(NC(=O)Nc3ccc(C(F)(F)F)cc3)ccc2O[C@@H](C)CCCCO[C@H]1CN(C)Cc1ccc2c(c1)OCO2	x	x	68*	x	53µM*
CCC(=O)N(C)C[C@@H]1Oc2cc(C#Cc3ccccn3)ccc2S(=O)(=O)N([C@@H](C)CO)C[C@@H]1C	x	x	1	x	x
COc1ccc(C2=C(C)CC(C)(C)NC2=O)cc1OC	0	-1	+	9	5%
Cc1cc(NC(c2cccnc2)c2ccc3cccnc3c2O)no1 (stereo not drawn)	5	17	63*	-54	11µM*
Cn1c(CNc2ccccc2O)nc2ccccc21	3	-6	67*	4	-32%
N[C@H]1CC[C@H](CCn2cc(-c3ccccn3)nn2)O[C@@H]1CO	x	x	77*	x	5.3µM*
C[C@@H](NC(=O)C[C@H]1C[C@@H]2c3cc(NC(=O)C4CCOCC4)ccc3O[C@@H]2[C@H](CO)O1)c1ccccc1	x	x	-2	x	x
NS(=O)(=O)c1cccc(NC(=O)CCC(=O)c2cccs2)c1	-2	2	-6	-2	x
CC(C)NC(=O)Nc1ccc2c(c1)C(=O)N([C@H](C)CO)C[C@@H](C)[C@@H](CN(C)C(=O)Nc1ccccc1)OCCCC[C@@H](C)O2	x	x	66*	x	-3%[38 µM]
Fc1ccc(-c2ccc(CNCc3ccccn3)o2)cc1	1	-1	61*	32	-29%
O=C(Nc1nnc(-c2cccs2)o1)c1ccc(S(=O)(=O)N2CCOCC2)cc1	6	-7	45*	29	34µM*
C[C@@H]1CN([C@H](C)CO)C(=O)c2cc(N(C)C)ccc2O[C@@H](C)CCCCO[C@@H]1CN(C)Cc1ccc2c(c1)OCO2	x	x	57*	x	58µM*
O=C(C[C@@H]1C[C@H]2c3cc(NC(=O)NC4CCCCC4)ccc3O[C@H]2[C@@H](CO)O1)NCc1ccccc1	x	x	-12	x	x
CS(=O)(=O)c1cccc(C(=O)Nc2nnc(C3=COCCO3)o2)c1	-2	7	59*	15	-15%
O=C(Cc1ccc(F)cc1)Nc1nccs1	1	-6	-3	0	x
COc1ccc(-c2ccc(CNCc3ccccn3)o2)cc1Cl	x	x	x	13	x
CN1c2ccc(-c3cccc(C#N)c3)cc2[C@H]2[C@H](CCN2S(=O)(=O)c2ccccc2)[C@H]1CO	x	x	-7	x	x
C[C@H](CO)N1C[C@H](C)[C@H](CN(C)CC2CCCCC2)Oc2ccc(NC(=O)Cn3cnnn3)cc2C1=O	x	x	-7	x	x
C(=N\Nc1nc2ccccc2[nH]1)/c1ccccc1	-5	-1	1	1	x
Cc1c(CCC(=O)O)c(=O)oc2c(C)c3occ(-c4ccc(Br)cc4)c3cc12	2	11	56*	52	52µM*
Cc1coc2c(C)c3oc(=O)c(CCC(=O)N[C@@H](C)C(=O)N[C@@H](Cc4ccccc4)C(=O)O)c(C)c3cc12	-2	-15	74*	15	-36%
SMILES	Rin1-Abl PPI inh	sPLA2-III inh	ARNT TACC3 PPI	AI-2 QS mod	ARNT Alpha ctr
CCC(=O)Nc1ccc2c(c1)C(=O)N(C)C[C@H](OC)[C@@H](C)CN(Cc1ccccn1)[C@H](C)CO2	x	x	-1	x	x
N#Cc1cccc(NC(=O)CN2C(=O)NC3(CCCCCC3)C2=O)c1	0	2	4	x	x
CC(=O)N1CCN(c2ccccc2NC(=O)COc2ccccc2C)CC1	2	-1	0	11	x
COc1ccccc1-c1cnc2c(c1)C(=O)N([C@H](C)CO)C[C@@H](C)[C@@H](CN(C)Cc1ccc(F)cc1)O2	x	x	0	x	x
COc1ccc(-c2cnc3c(c2)C(=O)N([C@@H](C)CO)C[C@H](C)[C@@H](CN(C)Cc2cccnc2)O3)cc1	x	x	108*	x	-7%[38 µM]
CCOc1ccc(Cl)cc1C(c1c(C)[nH][nH]c1=O)c1c(C)[nH][nH]c1=O	0	-50	+	5	4%
C[C@@H]1CN([C@H](C)CO)C(=O)c2cccc(NC(=O)c3ccncc3)c2O[C@@H]1CN(C)S(=O)(=O)c1cccs1	x	x	-15	x	x
